The nature of assay [1]: NCI Yeast Anticancer Drug Screen. Data for the rad50 strain (AID 155).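 Further: 0% = growth of vehicle-only cultures of the same strain.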 To be noted: S. cerevisiae rad50 strain growth inhibition, active compounds read high. An outline of the steps: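 Yeast carrying a defined DNA repair defect were exposed to test compounds, and growth was compared with vehicle-treated controls to give percent inhibition.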
Assay [2] is described as follows: NCI Yeast Anticancer Drug Screen. Data for the mec2-1 strain (AID 157). To be noted: S. cerevisiae mec2-1 strain, active compounds read high. An outline of the steps:
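mec2-1 yeast strain, carrying an alteration in DNA damage repair or cell cycle control, was exposed to compounds; growth inhibition was measured relative to vehicle-treated controls.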

Assay [3] can be described thus: NCI Yeast Anticancer Drug Screen. Data for the sgs1 mgt1 strain (AID 161).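 Further: 0% = growth of cultures given vehicle only.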 To be noted: S. cerevisiae sgs1 mgt1 strain, active compounds read high. An outline of the steps: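 Compounds are added to genetically altered yeast, and growth is compared with cultures given vehicle alone to give percent inhibition.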
Assay [4] in a line: NCI Yeast Anticancer Drug Screen. Data for the cln2 rad14 strain (AID 165).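 Further: 0% = growth equal to vehicle treated cultures.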 As to conditions: S. cerevisiae cln2 rad14 strain, active compounds read high. An outline of the steps: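 Yeast carrying cln2 and rad14 alterations (cell cycle control and DNA damage repair) were exposed to compounds. Growth inhibition was measured against vehicle-treated controls.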
Assay [5] can be described thus: NCI Yeast Anticancer Drug Screen. Data for the bub3 strain (AID 167). To be noted: S. cerevisiae bub3 mutant strain, active compounds read high. An outline of the steps:
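Compounds were applied to a genetically altered yeast strain carrying a cell-cycle control defect. Growth inhibition was scored against vehicle-treated controls.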

Assay [6] can be described thus: NCI Yeast Anticancer Drug Screen. Data for the mlh1 rad18 strain (AID 175). To be noted: S. cerevisiae mlh1 rad18 strain growth inhibition, active compounds read high. An outline of the steps: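 Growth inhibition of the yeast strain was measured after compound exposure and expressed relative to vehicle-treated controls. The strain carries defined defects in DNA damage repair.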

Setting [7] is: at 5.0 µM (retest, dose inferred, filed as 0.5).
Where [8] appears, read: at 50.0 µM (retest, dose inferred, filed as 5.0).

Structures are written as SMILES. About 79,000 compounds went through this panel and 15% of them were active in at least one assay; those are over-represented in the sample as a whole. Unmarked numbers belong to inactive results. Activity calls are given as the source filed them. No stated cut-off is given here; in the data, active means growth inhibition above about 70%; inactive means the rest.

Consider `Clc1ccc2nc3c(c(N4CCCCC4)c2c1)CCCC3`, for which the growth inhibition in assay [1] (setting [7]) is 7%; in assay [1] (setting [8]), 99% (active); in assay [1] (at 50.0 µM), 98.8% (active); in assay [2] (setting [7]), 4%; in assay [2] (setting [8]) it was 99% (active); in assay [2] (at 50.0 µM), 99.2% (active). The growth inhibition in assay [3] (setting [7]) was 13%; in assay [3] (setting [8]), 99% (active); in assay [3] (at 50.0 µM), 99.4% (active); in assay [4] (setting [7]) it was 2%; in assay [4] (setting [8]) it was 99% (active); in assay [4] (at 50.0 µM), 99.2% (active). The growth inhibition in assay [5] (setting [7]) was 0%; in assay [5] (setting [8]) it was 99% (active); in assay [5] (at 50.0 µM), 97% (active); in assay [6] (setting [7]), 11%; in assay [6] (setting [8]), 98% (active); in assay [6] (at 50.0 µM) it was 99.2% (active).

For the compound `C(=P(c1ccccc1)(c1ccccc1)c1ccccc1)[P+](c1ccccc1)(c1ccccc1)c1ccccc1.[Br][Cu][Br]`, the growth inhibition was 98% (active) in assay [1] (setting [7]); 99% (active) in assay [1] (setting [8]); 99.2% (active) in assay [1] (at 50.0 µM); 99% (active) in assay [2] (setting [7]); 99% (active) in assay [2] (setting [8]); 99.5% (active) in assay [2] (at 50.0 µM). For the same compound, the growth inhibition in assay [3] (setting [7]) is 99% (active); in assay [3] (setting [8]) it was 99% (active); in assay [3] (at 50.0 µM) it was 99.2% (active); in assay [4] (setting [7]), 98% (active); in assay [4] (setting [8]) it was 99% (active); in assay [4] (at 50.0 µM), 98% (active). Also, the growth inhibition in assay [5] (setting [7]) was 98% (active); in assay [5] (setting [8]), 99% (active); in assay [5] (at 50.0 µM), 99% (active); in assay [6] (setting [7]), 99% (active); in assay [6] (setting [8]) it was 99% (active); in assay [6] (at 50.0 µM) it was 99.3% (active).

As to `CCN(CC)CC(O)CNc1ccc(NCC(O)CCl)c2c1C(=O)c1ccccc1C2=O` (stereo not given), the growth inhibition was 98% (active) in assay [1] (setting [7]); 98% (active) in assay [1] (setting [8]); 36% in assay [1] (at 50.0 µM); 98% (active) in assay [2] (setting [7]); 98% (active) in assay [2] (setting [8]); -19.1% in assay [2] (at 50.0 µM). Besides, the growth inhibition in assay [3] (setting [7]) is 98% (active); in assay [3] (setting [8]) it was 98% (active); in assay [3] (at 50.0 µM) it was 7.1%; in assay [4] (setting [7]), 97% (active); in assay [4] (setting [8]), 97% (active); in assay [4] (at 50.0 µM) it was 10.8%. Besides, the growth inhibition in assay [5] (setting [7]) was 97% (active); in assay [5] (setting [8]), 97% (active); in assay [5] (at 50.0 µM) it was 12.4%; in assay [6] (setting [7]) it was 99% (active); in assay [6] (setting [8]), 99% (active); in assay [6] (at 50.0 µM), 19.1%.

Consider `CC(=O)SC(C[N+](=O)[O-])c1ccc2c(c1)OCO2` (stereo not given), for which the growth inhibition in assay [1] (setting [7]) was 55%; in assay [1] (setting [8]), 91% (active); in assay [1] (at 50.0 µM), 91% (active); in assay [2] (setting [7]) it was 69%; in assay [2] (setting [8]), 100% (active); in assay [2] (at 50.0 µM) it was 93% (active). The growth inhibition in assay [3] (setting [7]) was 53%; in assay [3] (setting [8]), 99% (active); in assay [3] (at 50.0 µM), 93.5% (active); in assay [4] (setting [7]) it was 44%; in assay [4] (setting [8]), 57%; in assay [4] (at 50.0 µM) it was 91.3% (active). Besides, the growth inhibition in assay [5] (setting [7]) was 63%; in assay [5] (setting [8]) it was 96% (active); in assay [5] (at 50.0 µM), 92.5% (active); in assay [6] (setting [7]), 59%; in assay [6] (setting [8]), 97% (active); in assay [6] (at 50.0 µM) it was 90.3% (active).

With `Cc1c(-c2ccccc2)ccnc1/C=N/NS(=O)(=O)c1ccccc1`, the growth inhibition is 0% in assay [1] (setting [7]); -4% in assay [1] (setting [8]); 42% in assay [1] (at 50.0 µM); -1% in assay [2] (setting [7]); 15% in assay [2] (setting [8]); 22.9% in assay [2] (at 50.0 µM). Also, the growth inhibition in assay [3] (setting [7]) is 4%; in assay [3] (setting [8]), 38%; in assay [3] (at 50.0 µM) it was 82% (active); in assay [4] (setting [7]), -3%; in assay [4] (setting [8]), -6%; in assay [4] (at 50.0 µM) it was 35.3%. For the same compound, the growth inhibition in assay [5] (setting [7]) was -8%; in assay [5] (setting [8]), -3%; in assay [5] (at 50.0 µM), 39.1%; in assay [6] (setting [7]) it was -3%; in assay [6] (setting [8]), 28%; in assay [6] (at 50.0 µM), 52.2%.

As to `CCOC(=O)N1c2ccc3ccccc3c2C=CC1C#N` (stereo not given), the growth inhibition in assay [1] (setting [7]) is 0%; in assay [1] (setting [8]), 6%; in assay [1] (at 50.0 µM), 96.5% (active); in assay [2] (setting [7]), -12%; in assay [2] (setting [8]), -5%; in assay [2] (at 50.0 µM), 97.3% (active). In addition, the growth inhibition in assay [3] (setting [7]) was -1%; in assay [3] (setting [8]), 14%; in assay [3] (at 50.0 µM), 96.6% (active); in assay [4] (setting [7]), -11%; in assay [4] (setting [8]), 7%; in assay [4] (at 50.0 µM), 95.5% (active). The growth inhibition in assay [5] (setting [7]) was -18%; in assay [5] (setting [8]), -20%; in assay [5] (at 50.0 µM), 86.3% (active); in assay [6] (setting [7]) it was -2%; in assay [6] (setting [8]) it was -6%; in assay [6] (at 50.0 µM), 94.7% (active).

As to `COc1ccc2nc(-c3ccc(Cl)cc3)[nH]c2c1`, the growth inhibition in assay [1] (setting [7]) is 1%; in assay [1] (setting [8]), 88% (active); in assay [1] (at 50.0 µM), 72.7% (active); in assay [2] (setting [7]), -5%; in assay [2] (setting [8]) it was 91% (active); in assay [2] (at 50.0 µM), 74.9% (active). In addition, the growth inhibition was -3% in assay [3] (setting [7]); 90% (active) in assay [3] (setting [8]); 80.5% (active) in assay [3] (at 50.0 µM); -8% in assay [4] (setting [7]); 47% in assay [4] (setting [8]); -4% in assay [4] (at 50.0 µM). For the same compound, the growth inhibition is 3% in assay [5] (setting [7]); 90% (active) in assay [5] (setting [8]); 94.2% (active) in assay [5] (at 50.0 µM); -4% in assay [6] (setting [7]); 78% (active) in assay [6] (setting [8]); 60.3% in assay [6] (at 50.0 µM).

On to `CCCCCCNC(=S)N/N=C(\C)c1ccccn1`, for which the growth inhibition in assay [1] (setting [7]) is 72% (active); in assay [1] (setting [8]), 99% (active); in assay [1] (at 50.0 µM), 76.3% (active); in assay [2] (setting [7]), 86% (active); in assay [2] (setting [8]), 99% (active); in assay [2] (at 50.0 µM), 85.7% (active). For the same compound, the growth inhibition was 63% in assay [3] (setting [7]); 99% (active) in assay [3] (setting [8]); 90% (active) in assay [3] (at 50.0 µM); 90% (active) in assay [4] (setting [7]); 95% (active) in assay [4] (setting [8]); 90.3% (active) in assay [4] (at 50.0 µM). The growth inhibition in assay [5] (setting [7]) was 98% (active); in assay [5] (setting [8]), 99% (active); in assay [5] (at 50.0 µM), 90.5% (active); in assay [6] (setting [7]), 97% (active); in assay [6] (setting [8]), 93% (active); in assay [6] (at 50.0 µM), 91.2% (active).

In the case of `c1ccc(CN2CCC3(CC2)SSC2(CCN(Cc4ccccc4)CC2)SS3)cc1`, the growth inhibition in assay [1] (setting [7]) is 0%; in assay [1] (setting [8]), 34%; in assay [1] (at 50.0 µM) it was 73.1% (active); in assay [2] (setting [7]) it was 14%; in assay [2] (setting [8]), -3%; in assay [2] (at 50.0 µM) it was 24.4%. Besides, the growth inhibition was 5% in assay [3] (setting [7]); 35% in assay [3] (setting [8]); 30.9% in assay [3] (at 50.0 µM); 31% in assay [4] (setting [7]); 21% in assay [4] (setting [8]); 29.8% in assay [4] (at 50.0 µM). The growth inhibition in assay [5] (setting [7]) was 16%; in assay [5] (setting [8]), 18%; in assay [5] (at 50.0 µM), 42.2%; in assay [6] (setting [7]), 7%; in assay [6] (setting [8]), 19%; in assay [6] (at 50.0 µM), 45.9%.

Consider `CCCCCCCCCCCC(=O)OCC1OC(OC)C(NC(=O)N(CCCl)N=O)C(O)C1O` (stereo not given), for which the growth inhibition was 39% in assay [1] (setting [7]); 39% in assay [1] (setting [8]); 79.9% (active) in assay [1] (at 50.0 µM); 20% in assay [2] (setting [7]); 20% in assay [2] (setting [8]); 67.5% in assay [2] (at 50.0 µM). The growth inhibition in assay [3] (setting [7]) was 21%; in assay [3] (setting [8]), 21%; in assay [3] (at 50.0 µM), 90.5% (active); in assay [4] (setting [7]) it was 17%; in assay [4] (setting [8]), 17%; in assay [4] (at 50.0 µM), 30.5%. Also, the growth inhibition in assay [5] (setting [7]) was 13%; in assay [5] (setting [8]) it was 13%; in assay [5] (at 50.0 µM) it was 77.4% (active); in assay [6] (setting [7]), 14%; in assay [6] (setting [8]) it was 14%; in assay [6] (at 50.0 µM), 76% (active).

Values taken from PubChem BioAssay (NCI).
